The nature of assay [1]: qHTS for Inhibitors of Plasmodium falciparum (CP250) proliferation (AID 504320). Also: potency is read from the fitted curve at half-maximal effect. In outline:
(§1)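 Parasite growth measured as SYBR Green DNA fluorescence (ex 485, em 535 nm) after overnight lysis following 72 h culture at 37 °C, 0.3% parasitemia, 2.5% hematocrit. Values normalized against DMSO and 0.29 uM artemisinin controls, with plate-stack correction.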

The nature of assay [2]: qHTS for Inhibitors of Plasmodium falciparum (DD2) proliferation (AID 504314).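 Also: parasite DNA measured by SYBR Green fluorescence after red cell lysis.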 The gist of the method:
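SYBR Green DNA-fluorescence growth assay: infected RBCs at 0.3% parasitemia, 2.5% hematocrit, 72 h compound exposure, 37C, 5% CO2; overnight lysis with dye at RT; normalized to 0.29 uM artemisinin and vehicle.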

Assay [3] can be described thus: qHTS for Inhibitors of Plasmodium falciparum (7G8) proliferation (AID 504316). Also: nearly all actives have a fitted effect of over 65% in size. Also: potency is read from the fitted curve at half-maximal effect. In outline:
as §1

A short description of assay [4]: qHTS for Inhibitors of Plasmodium falciparum (HB3) proliferation (AID 504318). Also: nearly all actives have a fitted effect of over 60% in size. Also: potency is read from the fitted curve at half-maximal effect. In outline:
as §1
(In general: qHTS replaces the single test concentration by a dilution series.)

Assay [5] can be described thus: qHTS for Inhibitors of Plasmodium falciparum (GB4) proliferation (AID 504315). Also: nearly all actives have a fitted effect of over 50% in size. Also: potency is read from the fitted curve at half-maximal effect. In outline:
as §1

Inconclusive results are not listed. The source made the active and inactive calls. Calls follow the shape of the dose curve; as a rule, active = well fitted curve in the direction sought with a large enough effect; inconclusive = small, poorly fitted or top-dose-only effect, or another doubt; inactive = no such curve, though single readings can be large; an effect the other way counts as inactive or inconclusive.

For `COc1cccc([C@H]2NC(=O)CC=C[C@H](C)[C@@H](c3cccc(OC)c3)NC(=O)CC=C[C@H]2C)c1`, the Potency result in assay [1] was “inactive”.
For `C=CCOC(=O)NC(c1ccc(F)c(F)c1)C(C(C)=O)C(=O)OC` (stereo unspecified), the Potency result in assay [2], in assay [3], in assay [4] and in assay [1] was “inactive” throughout.
Regarding `C[C@@H]1CC2=CCCC2[C@]2(O1)C(=O)N(Cc1ccc(Br)cc1)c1cccc(Br)c12` (stereo partly specified), the Potency entry in assay [2], in assay [3] and in assay [1] was “inactive” in each case.
For the compound `CC(=O)OC[C@H]1O[C@@H](ON=CC[C@@H]2C=C[C@@H](OC(C)=O)[C@@H](COC(C)=O)O2)[C@@H](OC(C)=O)[C@@H](OC(C)=O)[C@@H]1OC(C)=O`, the Potency entry in assay [2], in assay [3], in assay [4] and in assay [1] was “inactive” in each case.
As for `O=C1[C@H]2[C@@H]3[C@@H](O)[C@H](O)CC(=NOCc4ccccc4)[C@H]3CC[C@H]2C(=O)N1Cc1ccc2c(c1)OCO2`, the Potency entry in assay [3] and in assay [1] was “inactive” throughout.
Regarding `CCOC(=O)OC[C@H]1O[C@H](c2cc(C)cc(C)c2)C=C[C@H]1OC(=O)OCC`, the Potency result in assay [2], in assay [3], in assay [4] and in assay [1] was “inactive” each time.
For `CCN1C(=NCc2ccccc2)NC(c2cccc(C(F)(F)F)c2)C(C(=O)OC)=C1C` (stereo unspecified), the Potency entry in assay [4] and in assay [1] was “inactive” in each case.
As to `COc1ccc2c3c(c(=O)oc2c1)[C@H]1O[C@](CCCCN2C(=O)c4ccccc4C2=O)(Cc2cc(OC)c(OC)cc21)O3`, the Potency was 2.69 µM (active) in assay [5] and 1.51 µM (active) in assay [4].
For `COc1ccc(COC(=O)NN=C2C[C@@H](O)[C@@H](O)[C@@H]3[C@H]4C(=O)N(c5cccc(Oc6ccccc6)c5)C(=O)[C@@H]4CC[C@H]23)cc1`, the Potency entry in assay [2], in assay [3], in assay [4] and in assay [1] was “inactive” throughout.
Consider `C=C(Br)CO[C@@H]1C=C[C@@H](c2ccccc2)O[C@@H]1COC`, for which the Potency result in assay [2], in assay [4] and in assay [1] was “inactive” in each case.
As for `COc1cccc2c1C1(CCCCC1)CC2NC(=O)C(F)(F)F` (stereo unspecified), the Potency result in assay [5], in assay [3], in assay [4] and in assay [1] was “inactive” in each case.
As for `C[C@@H]1CC[C@H]2C(=O)N(Cc3ccc(Cl)cc3)C[C@@H](O)CN2[C@@H]1c1cccc(Br)c1`, the Potency entry in assay [2] and in assay [1] was “inactive” each time.
Consider `CC(Nc1oc(-c2ccccc2)nc1-c1cccc2ccccc12)c1ccccc1` (stereo unspecified), for which the Potency result in assay [1] is “inactive”.
Consider `C#CCOCC#CC[C@@]1(C(=O)OC)C=C[C@@H](C)[C@H](c2ccccc2Br)N1C(=O)C(F)(F)F`, for which the Potency entry in assay [5] and in assay [1] was “inactive” throughout.
In the case of `O=c1oc2ccccc2c2c1[C@H]1O[C@](c3ccsc3)(Cc3ccccc31)O2`, the Potency result in assay [5], in assay [4] and in assay [1] was “inactive” in each case.
On to `O=C1[C@H]2[C@@H]3[C@@H](O)[C@H](O)CC(=NOCc4ccccc4)[C@@H]3CC[C@H]2C(=O)N1C1CCCCC1`, for which the Potency result in assay [5], in assay [3], in assay [4] and in assay [1] was “inactive” each time.
For `COC(=O)C1=C(C(=O)OC)[C@@H]2N(C)c3ccccc3[C@@]23CCC(=O)N(Cc2cc(OC)c(OC)c(OC)c2)C3=N1`, the Potency entry in assay [5] and in assay [1] was “inactive” in each case.
With `C=CCCC1(C(=O)c2ccccc2)C(=O)C(CC=C(C)C)=C(OC)C(CC=C(C)C)(CCC=C(C)C)C1=O` (stereo unspecified), the results for the Potency in assay [5], in assay [3] and in assay [4] were 1.69 µM (active), 1.51 µM (active) and 1.69 µM (active), respectively.
For the compound `CC1(C)CC(=O)C2=C(C1)O[C@@]1(CCCCN3C(=O)c4ccccc4C3=O)Cc3cc(C#N)ccc3[C@H]2O1`, the Potency in assay [3] is 1.69 µM (active). Also, in assay [1], the Potency result was “inactive”.
On to `CC(C)=CCCC(C)=CCON=C1C[C@@H](O)[C@@H](O)[C@@H]2[C@H]3C(=O)N(C[C@@H]4CCCO4)C(=O)[C@@H]3CC[C@@H]12`, for which the Potency result in assay [2], in assay [3], in assay [4] and in assay [1] was “inactive” in each case.
With `O=C(N[C@H](c1cccc(Br)c1)[C@@H]1CCCC=C1c1ccccc1)C(F)(F)F`, the Potency result in assay [3] is “inactive”.
For the compound `COC(=O)NC(c1ccccc1)C1(C(=O)OC)C(=O)Cc2ccccc21` (stereo unspecified), the Potency result in assay [2], in assay [3], in assay [4] and in assay [1] was “inactive” in each case.
In the case of `C[C@H]1COc2c(N3CCN(C)CC3)c(F)cc3c(=O)c(C(=O)NCc4ccco4)cn1c23`, the Potency result in assay [2], in assay [3] and in assay [1] was “inactive” throughout.
Consider `CCN1C(=NCC(C)C)N[C@@H](CCc2ccccc2)[C@H](C(=O)OC)[C@H]1C`, for which the Potency result in assay [5] and in assay [3] was “inactive” each time.
Take `O=C1CCCC2=C1[C@H]1O[C@](CCCCN3C(=O)c4ccccc4C3=O)(Cc3c1ccc1ccccc31)O2`: in assay [3], the Potency is 1.69 µM (active). Further, the Potency result in assay [1] was “inactive”.
Regarding `C=CCCN1C(=O)NC(c2ccccc2)C(C(=O)OC)=C1C` (stereo unspecified), the Potency result in assay [2], in assay [3] and in assay [4] was “inactive” throughout.
On to `CCN1C(=NCc2cccc(C(F)(F)F)c2)NC(c2cccc(C(F)(F)F)c2)C(C(=O)OC)=C1C` (stereo unspecified), for which the figures for the Potency in assay [5] and in assay [1] were 0.0953 µM (active) and 0.757 µM (active), respectively. Moreover, the Potency result in assay [4] is “inactive”.
`COC(=O)C1=C(C)N(Cc2ccco2)C(=O)NC1c1ccc(Br)cc1` (stereo unspecified): the Potency result in assay [2], in assay [3] and in assay [1] was “inactive” throughout.
`C[C@H]1CC[C@H]2C(=O)N(Cc3ccc(Cl)cc3)C[C@@H](O)CN2[C@H]1c1ccc(Br)cc1`: the Potency in assay [3] was 1.69 µM (active). Besides, the Potency result in assay [1] was “inactive”.
For the compound `COC(=O)C1=C(C)N(Cc2ccccc2)C(=NCC2CC2)NC1c1cccc(C(F)(F)F)c1` (stereo unspecified), the Potency entry in assay [3] was “inactive”.
Take `CCN1C(=NCCCOC(C)C)NC(c2ccccc2)C(C(=O)OC)=C1C` (stereo unspecified): the Potency entry in assay [5], in assay [3], in assay [4] and in assay [1] was “inactive” in each case.
Consider `CC(=O)OC[C@H]1O[C@H](c2cc(C)cc(C)c2)C=C[C@H]1OC(C)=O`, for which the Potency result in assay [2], in assay [3], in assay [4] and in assay [1] was “inactive” in each case.
Regarding `COC(=O)CC=C[C@@H](C)[C@H](NC(=O)OCC(Cl)(Cl)Cl)c1ccc2ccccc2c1`, the Potency result in assay [2], in assay [3], in assay [4] and in assay [1] was “inactive” throughout.
Consider `C=CCN1C(=O)CC[C@@]23C1=NC(C(=O)OC)=C(C(=O)OC)[C@@H]2N(CC=C)c1ccccc13`, for which the Potency result in assay [2], in assay [4] and in assay [1] was “inactive” throughout.
Regarding `COCc1cc2cc3c(cc2c2c(C(=O)OC)c(C(=O)OC)c(C(=O)OC(C)(C)C)n12)OCO3`, in assay [1], the Potency entry is “inactive”.
Take `CC(CCC(=O)OC[C@H]1O[C@H](C#Cc2ccccc2)C=C[C@H]1Oc1ccc(C)cc1)=NO[C@H](C)c1cn([C@@H]2COC[C@@H]2O)nn1`: the Potency result in assay [3] is “inactive”.
For `COC(=O)C1=C(C)N(CC2CC2)C(=O)NC1CCc1ccccc1` (stereo unspecified), the Potency result in assay [5] and in assay [1] was “inactive” throughout.
Regarding `C[C@@H]1CC[C@H]2C(=O)N(Cc3ccc(Cl)cc3)C[C@@H](O)CN2[C@@H]1c1ccc(Br)cc1`, the Potency entry in assay [4] and in assay [1] was “inactive” throughout.

The values above are taken from PubChem BioAssay (NCATS).
